RORgamma inh = ROR gamma (mouse) transcription inhibition. Potency, µM (top dose mostly 53.6 µM), for the others: at the top dose activity change, negative = inhibition, actives largely listed as inhibitors. 5.4% of 310,000 active. P51450. Drosophila S2 Gal4-RORgamma UAS-luciferase reporter, 20 h; also: nearly all actives have a fitted effect of over 60% in size
Target sequence (P51450 whole entry, looked up, the tested form may be a part): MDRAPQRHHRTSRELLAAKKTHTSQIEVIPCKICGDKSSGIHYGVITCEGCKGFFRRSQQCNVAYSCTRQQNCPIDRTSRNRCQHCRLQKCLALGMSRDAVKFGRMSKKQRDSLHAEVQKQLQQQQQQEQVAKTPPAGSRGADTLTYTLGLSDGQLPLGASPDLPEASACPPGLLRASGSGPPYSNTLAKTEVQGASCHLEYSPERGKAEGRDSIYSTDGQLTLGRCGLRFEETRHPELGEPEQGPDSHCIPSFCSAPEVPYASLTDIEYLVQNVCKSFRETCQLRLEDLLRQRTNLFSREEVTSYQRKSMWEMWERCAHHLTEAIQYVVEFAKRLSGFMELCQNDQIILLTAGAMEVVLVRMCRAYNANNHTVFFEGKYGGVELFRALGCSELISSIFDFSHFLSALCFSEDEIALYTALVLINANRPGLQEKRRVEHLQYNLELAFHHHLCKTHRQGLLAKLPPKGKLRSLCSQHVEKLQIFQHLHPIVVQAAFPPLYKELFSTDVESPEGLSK
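Luciferase reporter read in Schneider cells carrying Gal4-RORγ (mouse) and UAS-Photinus luciferase; cells given compound 1 h before 700 uM copper sulfate induction, then incubated 20 h at ambient temperature.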
ALOX12 inh = ALOX12 (human) lipoxygenase inhibition; P18054; 1.1% of 580,000 active; Potency, µM (highest dose often 108 µM), for inactives: at the top dose activity change, negative = inhibition, hits mostly inhibitors; purified 12hLO, xylenol orange hydroperoxide absorbance; AID 1671190
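Purified human 12hLO at 150 nM in 25 mM Hepes, 0.01% Triton X-100, pH 7.0, preincubated 15 min at room temperature with compound. Reaction started with 40 uM arachidonic acid, 30 min at room temperature. Hydroperoxide measured by Fe-xylenol orange, 573/405 nm absorbance ratio.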
TDP1 cell noCPT = qHTS for Inhibitors of human tyrosyl-DNA phosphodiesterase 1 (TDP1): qHTS in cells in absence of CPT; DT40 Tdp1-/- hTDP1 cells, no CPT, ATP luminescence, 48 h; Potency, µM (titrated, usually from 46.2 µM), for the others: top-dose activity change, negative = growth inhibition, most hits filed as inhibitors; 15% of 420,000 active; AID 686978, 2013; also: nearly all actives have a fitted effect of over 55% in size
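Readout: luminescence from CellTiter-Glo after 30 min in the dark at RT. Cells: DT40 Tdp1-/- with stable hTDP1, 400/well. Exposure: compounds alone, ≥48 hr, 37 °C.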
DT40 TDP1 CPT = growth inhibition of DT40 Tdp1-/-;hTDP1 cells with camptothecin (screen for TDP1 inhibitors); chicken DT40 Tdp1-/-;hTDP1 cells + 20 nM CPT, ATP luminescence, 48 h; Potency, µM (titrated, usually from 46.2 µM), for the others: at the highest dose activity change, negative = growth inhibition, hits mostly inhibitors; 12% of 420,000 active; also: nearly all actives have a fitted effect of over 55% in size
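Chicken DT40 Tdp1-/- cells complemented with human TDP1, 400 cells/well, exposed to compounds plus 20 nM camptothecin for at least 48 h at 37 C; viability read as ATP content by CellTiter-Glo luminescence.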
Gal4-VP16 FLuc = Gal4-VP16 reporter inhibition counter-screen | Drosophila S2 Gal4-VP16 UAS-luciferase, luminescence, 20 h | Potency, µM (series often up to 53.6 µM), without a hit: at the top dose activity, negative = inhibition, usual class: inhibitors | 3.5% of 310,000 active;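 also: Gal4-VP16 expression switched on by copper sulfate through the metallothionein promoter; nearly all actives have a fitted effect of over 50% in size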
ELG1 repair inh = ELG1-dependent DNA repair inhibition | HEK293T ELG1-luciferase reporter, luminescence, 16 h; DNA damage induced by 5-fluorouridine | Potency, µM (top dose mostly 46.1 µM), inactives show top-dose activity change, negative = inhibition, actives largely listed as inhibitors | 2.3% of 330,000 active | AID 504467; also: nearly all actives have a fitted effect of over 55% in size
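Luminescence from the luciferase reporter, measured 30 min after ONE-Glo reagent at room temperature, was the read-out. Beforehand, 2,000 cells per well were exposed for 16 hr at 37 °C to 5-fluorouridine together with compound or vehicle.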
The depositor's hits bear a star; [ ] = dose if it differs, or a comment. Shown are actives, neighbours in structure and some others; about 15% of the full set was active somewhere. Calls follow the shape of the dose curve; as a rule, active = well fitted curve in the direction sought with a large enough effect; inconclusive = small, poorly fitted or top-dose-only effect, or another doubt; inactive = no such curve, though single readings can be large; an effect the other way counts as inactive or inconclusive. % is scaled to controls: 0 for no effect and ±100 for the full control effect; potency is read from the fitted curve at half-maximal effect.

For CCOC(=O)c1c(C)oc2nc(C)nc(NCCc3ccc(S(N)(=O)=O)cc3)c12 the results were ALOX12 inh -16.1%, TDP1 cell noCPT 14.6µM* and DT40 TDP1 CPT 23.1µM*.
`CSc1nc(-c2ccccc2)c2cc(Cl)ccc2n1` gave RORgamma inh -11.9%, ALOX12 inh -2.3%, TDP1 cell noCPT inconclusive, DT40 TDP1 CPT 21.4%, Gal4-VP16 FLuc -11.0% and ELG1 repair inh -9.5%.
`CC(=O)c1c(C)[nH]c(C(=O)CSc2nnc(-c3ccco3)o2)c1C` gave RORgamma inh 29.2%, ALOX12 inh 4.4%, TDP1 cell noCPT 14.6µM*, DT40 TDP1 CPT inconclusive, Gal4-VP16 FLuc -3.4% and ELG1 repair inh inconclusive.
`O=S(=O)(Nc1nc2ccccc2nc1NCc1ccc(Cl)cc1)c1cccc2nsnc12` gave ALOX12 inh 0.1%.
`CC1CCN(c2ccc(-c3ccc(NS(=O)(=O)c4ccc(Cl)s4)cc3)nn2)CC1` gave ALOX12 inh -23.7%.
Screening CCOC(=O)CSc1ccc(-c2nc3cc(C)c(C)cc3[nH]2)cn1 returned RORgamma inh 17.8µM*, ALOX12 inh -19.0%, TDP1 cell noCPT inconclusive, DT40 TDP1 CPT inconclusive, Gal4-VP16 FLuc inconclusive and ELG1 repair inh inconclusive.
`Cc1ccc(-c2csc(N3CCN(CCCn4c(C(F)(F)F)nc5ccccc54)CC3)n2)cc1` gave RORgamma inh inconclusive, ALOX12 inh 9.2%, TDP1 cell noCPT 14.6µM*, DT40 TDP1 CPT 20.6µM*, Gal4-VP16 FLuc -1.6% and ELG1 repair inh -10.6%.
For O=C1Nc2cc(C(=O)NCCCN3CCCC3)ccc2S/C1=C/c1cccc(Cl)c1 the results were ALOX12 inh inconclusive, TDP1 cell noCPT inconclusive and DT40 TDP1 CPT 6.51µM*.
`Cc1cccn2c(=O)c(C(=O)NCCc3ccccc3)c(O)nc12` gave ALOX12 inh -17.1%, TDP1 cell noCPT inconclusive and DT40 TDP1 CPT 16.4µM*.
`CCc1c(C)sc2nc(SCC(=O)Nc3cc(C)on3)n(CCOC)c(=O)c12` gave RORgamma inh 17.2%, ALOX12 inh 113.6%, TDP1 cell noCPT 1.16µM*, DT40 TDP1 CPT inconclusive, Gal4-VP16 FLuc -11.3% and ELG1 repair inh -1.8%.
Screening O=c1[nH]c(N2CCOCC2)nc2c1CCN(Cc1ccc(F)c(Br)c1)CC2 returned ALOX12 inh 39.9%.
For COc1ccc(OC)c(-c2cc(Cl)c3c(c2)CC(CNC(=O)c2c(F)cccc2F)O3)c1 (configuration not stated) the results were ALOX12 inh 38.5%.
c1ccc(C2CCCN(Cc3nc(CC4CC4)no3)CC2)cc1 (configuration not stated) was read as RORgamma inh 24.9%, ALOX12 inh -28.1%, TDP1 cell noCPT -19.3%, DT40 TDP1 CPT -12.3%, Gal4-VP16 FLuc -6.6% and ELG1 repair inh inconclusive.
Screening CCN(CC)CCNC(=O)C1CCCN(S(=O)(=O)c2ccccc2)CCC(=O)NCC1 (configuration not stated) returned ALOX12 inh 36.6%.
`CC(NNC(=O)C(O)(c1ccccc1)c1ccccc1)c1ccccc1` (configuration not stated) gave ALOX12 inh 7.9%.
For CC(C)CC1C(=O)N(Cc2cn(Cc3ccco3)nn2)CCS(=O)(=O)N1Cc1ccc(-c2cccc(CO)c2)cc1 (configuration not stated) the results were ALOX12 inh 22.4µM*, TDP1 cell noCPT 16.4µM* and DT40 TDP1 CPT inconclusive.
O=C(Nc1ccc(CN2CCS(=O)(=O)CC2)cc1)c1ccccc1 was read as RORgamma inh 1.4%, ALOX12 inh -79.9%, TDP1 cell noCPT -3.6%, DT40 TDP1 CPT 8.9%, Gal4-VP16 FLuc -3.4% and ELG1 repair inh -13.0%.
`CNC(=O)c1cc2c(cn1)[nH]c1ccccc12` gave RORgamma inh -42.9%, ALOX12 inh 35.5%, TDP1 cell noCPT inconclusive, DT40 TDP1 CPT inconclusive and Gal4-VP16 FLuc -7.5%.
O=C1N(CC2CCC2)CCCC12CCN(Cc1ccc(-c3ccn[nH]3)s1)C2 (configuration not stated) was read as ALOX12 inh 9.2%.
For CCCS(=O)(=O)c1nc(S(=O)(=O)c2ccc(C)cc2)c(NCc2ccccn2)s1 the results were RORgamma inh 24.2%, ALOX12 inh -0.5%, TDP1 cell noCPT inconclusive, DT40 TDP1 CPT inconclusive, Gal4-VP16 FLuc 13.5% and ELG1 repair inh 29.2%.
Screening CO[C@H]1[C@H](NC(=O)COc2ccccc2)c2ccccc2C12CCNCC2 returned ALOX12 inh 63.2%.
`O=C(/C(=C/c1ccncc1)n1ccnc1)c1ccc(Cl)cc1Cl` gave RORgamma inh inconclusive, ALOX12 inh inconclusive, TDP1 cell noCPT 13µM*, DT40 TDP1 CPT 16.4µM*, Gal4-VP16 FLuc -4.5% and ELG1 repair inh inconclusive.
`CSc1ccc(CCNC(=O)c2ccc(NC(=O)N3CCSc4nc(C)cc(C)c43)cc2)cc1` gave ALOX12 inh -18.7%.
For S=C(Nc1ccccc1)N1CCN(c2ccccc2)CC1 the results were ALOX12 inh 0.4%, TDP1 cell noCPT inconclusive and DT40 TDP1 CPT inconclusive.
`COc1ccc2nc(N3C(=O)C(O)=C(C(=O)c4ccco4)C3c3ccc(C)o3)sc2c1` (configuration not stated) gave ALOX12 inh inconclusive, TDP1 cell noCPT 18.4µM*, DT40 TDP1 CPT -17.4% and ELG1 repair inh 16.7%.
CC1(c2ccccc2)N(Cc2ccccc2F)C(=O)OC12CCN(C(=O)c1cccc(C#N)c1)CC2 (configuration not stated) was read as ALOX12 inh 20.8%.
Screening CCOc1ccccc1C(=O)N(CN1CCCC1=O)c1ccc(C)c(Cl)c1 returned RORgamma inh -19.6%, ALOX12 inh -16.0%, TDP1 cell noCPT 3.66µM*, DT40 TDP1 CPT 3.66µM*, Gal4-VP16 FLuc -3.7% and ELG1 repair inh 2.1%.
`CCOc1ccc2c(n1)CCN(C(=O)NC1CCCC1)C2` gave ALOX12 inh 16.5%.
`O=C(c1ccc2cc[nH]c2c1)N1CCC2(CC1)CC(Cc1cccc(F)c1)CCO2` (configuration not stated) gave ALOX12 inh -23.6%.
CN(c1ccccc1)S(=O)(=O)c1ccc(C(=O)Nc2cccc(S(=O)(=O)N3CCOCC3)c2)cc1 was read as ALOX12 inh -4.7%, TDP1 cell noCPT 7.31µM* and DT40 TDP1 CPT 7.31µM*.
For CCCCNc1sc(S(=O)(=O)CC)nc1S(=O)(=O)c1ccc(C)cc1 the results were ALOX12 inh -2.3%, TDP1 cell noCPT 23.1µM* and DT40 TDP1 CPT inconclusive.
